Screening data deposited in PubChem by National Center for Advancing Translational Sciences (NCATS).
KCNH2 WT inh – blocks the wildtype human KCNH2 potassium channel | Q12809 | U2OS, BacMam KCNH2, thallium flux FluxOr; active compounds read low | activity change, % at 1.84 µM | hit rate 0.37% among 340,000;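 active = maximum activity change below -70%; inconclusive = maximum activity change between -70% and -50%; inactive = maximum activity change above -50%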; also: % is scaled to controls: 0 for no effect and ±100 for the full control effect
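U2OS cells transduced with wild-type KCNH2 virus are loaded with FluxOr dye for 45 min, and thallium flux is measured in kinetic reads before and after stimulation buffer. Rate constants are normalized to DMSO controls.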
TRPML1 ag – activates the human TRPML1 channel. hit rate 0.12% among 410,000. TRPML1-expressing cells, Ca2+ dye fluorescence, FDSS. activation, % (no concentration beside the values). Q9GZU1; in the data active = activation above about 50%; inconclusive = mostly about 30% to 49%; also: 0% is about no effect
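Cells: TRPML1-DL, 1X Tet inducer, ~16 h at 37 degrees C/5% CO2. Dye: ABD Ca8 no-wash + quencher, 45-90 min RT. Read: 10 s baseline, compound add, 110 s agonist phase; 54-4 EC80 (4uM final), 110 s antagonist phase.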
PTAP TSG101 blk – blocks PTAP/TSG101 interaction to inhibit HIV-1 budding | Fluorescence polarization, FITC-PTAP peptide / Tsg101 binding | Potency, µM (top dose mostly 115 µM), for inactives: at the highest dose activity change, negative = inhibition, actives largely listed as inhibitors | 340,000 tested, under 10 active; active = well fitted inhibition curve with a large enough effect in the main read-out, with a control signal flat, not every such curve was filed as active; inconclusive = small, poorly fitted or top-dose-only effect, or effect the other way, or a change in a side signal; inactive = no such curve, though single readings can be large or run the other way; also: potency is read from the fitted curve at half-maximal effect; % of control where 0% means no effect
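Compounds were pin-transferred onto Tsg101 binding domain (10 uM final) in HEPES pH 7.5 buffer, then FITC-PTAP peptide was added at 50 nM final. After 20 min at RT, polarization reported peptide displacement across a qHTS concentration series.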
KCNH2 3.1 block – KCNH2 3.1 (human) potassium channel inhibition | U2OS KCNH2 3.1, thallium flux FluxOr; active compounds read low | activity change, % (tested at about 1.8 µM) | hit rate 0.95% among 340,000 | AID 720553;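 active = maximum activity change below -70%; inconclusive = maximum activity change from -70% to -50%; inactive = maximum activity change above -50%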;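 also: thallium influx rate constant from kinetic fluorescence after stimulation buffer; % is scaled to controls: 0 for no effect and ±100 for the full control effect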
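We transduce U2OS cells with the mutant 3.1 virus, culture them overnight, load FluxOr with Red40 quencher for 45 min, then add stimulation buffer and read kinetically for 2 min to derive a normalized rate constant.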
TRPML1 blocker – blocks the human TRPML1 channel. TRPML1-inducible cells, Ca2+ dye fluorescence, FDSS; active compounds read low; inhibition of EC80 agonist-evoked calcium signal. hit rate 0.02% among 390,000. Q9GZU1. activity change, negative = inhibition, % (no concentration beside the values). AID 624415; in the data active = activity change below about -50%; inconclusive = between about -30% and that limit;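 also: stimulus is agonist 54-4 at its EC80 concentration; % is scaled to controls: 0 for no effect and ±100 for the full control effect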
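TRPML1-DL cells, Tet-induced overnight (~16 h, 37 °C) at 1,500 cells/well, were loaded with Ca8 no-wash dye plus quencher for 45-90 min at room temperature. Compounds were pinned during FDSS kinetic reading; agonist 54-4 at EC80 (4 uM final) then added.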
Glioma ERSR ind – ER stress response induction in glioma; U87-MG GRP78 promoter luciferase reporter, 16 h; Potency, µM, inactives show at the top dose activation, actives largely listed as activators; hit rate 0.02% among 420,000; AID 602332; active = well fitted activation curve with a large enough effect; inconclusive = small, poorly fitted or top-dose-only effect; inactive = no such curve, though single readings can be large or run the other way; also: potency is read from the fitted curve at half-maximal effect; series mostly up to about 76 µM; % of control where 0% means no effect; nearly all actives have a fitted effect of over 35% in size
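ERSR induction read as luciferase luminescence (Bright-Glo, 10 min at room temperature) in stably transfected human U87-MG glioma cells exposed to compounds for 16 h, using GRP78 as sensor.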
* marks the source's active call; other numbers are inactive results; ? = inconclusive; nt = no result given. Rows were chosen to be rich in hits. Some 1% of all compounds tested hit in one or more screens of this group.

SMILES	KCNH2 WT inh	TRPML1 ag	PTAP TSG101 blk	KCNH2 3.1 block	TRPML1 blocker	Glioma ERSR ind
COc1ccccc1NC(=O)NCCCN1CCN(c2ccc(F)cc2)CC1	nt	-0.1	nt	nt	-19.8	-1.9%
CCC1CN(CCNC(=O)C2CCCCN2C)Cc2cc(OC)ccc2O1 (stereo not drawn)	nt	nt	nt	nt	nt	1.3%
CC1(C)Cc2c(C#N)c(SCCOc3ccccc3)nc(N3CCOCC3)c2CO1	-2.5	2.1	-1.4%	-85.4*	-10.6	-4.5%
O=C(CSc1nc2ccccc2c(=O)n1-c1ccc(F)cc1F)c1c[nH]c2ccccc12	-122.0*	-0.3	-1.8%	-0.1	14.8	-5.1%
CC(C)(C)n1ncc2c(=O)n(Cc3c(F)cc(Cl)cc3F)cnc21	nt	1.6	nt	nt	-14.0	-4.8%
N#CC(CCc1ccccc1[N+](=O)[O-])(CCc1ccccc1[N+](=O)[O-])C(N)=O	?	1.5	-1.3%	-121.0*	19.6	-3.2%
CCC(=O)Nc1nonc1-c1nc2ccccc2n1Cc1cccc2ccccc12	-15.5	0.1	-2.8%	-84.6*	5.5	-7.8%
Oc1ccc(Nc2nc(N3CCCC3)c3ccccc3n2)cc1	-1.5	-0.8	-1.6%	-86.7*	-10.5	1.2%
O=C(COC(=O)C1CC2C=CC1C2)Nc1cccc(S(=O)(=O)N2CCOCC2)c1 (stereo not drawn)	1.6	-0.6	0.5%	-104.3*	9.1	-2.5%
O=[N+]([O-])c1ccc(N(CC(O)CN2CCCCC2)S(=O)(=O)c2ccccc2)cc1 (stereo not drawn)	-43.8	-0.1	-2.7%	-75.8*	-17.0	-1.8%
Cc1occc1C(=O)NCCN1Cc2ccccc2OC(c2ccccc2F)C1 (stereo not drawn)	nt	nt	nt	nt	nt	-5.0%
Cn1c(SCC(=O)O)nnc1-c1ccc(NC(=O)c2ccc(Cl)c(Cl)c2)cc1	-127.3*	1.6	-13.4%	-16.3	24.5	2.7%
O=C(Nc1ccn(-c2ccccc2)n1)c1ccc(S(=O)(=O)N2CCCCCC2)cc1	-29.4	-0.4	-0.4%	-83.8*	8.0	-2.8%
O=C(c1ccco1)N1CCN(C(=O)C2CC(=O)N(c3ccc(Cl)cc3)C2)CC1 (stereo not drawn)	-11.8	1.1	-9.6%	-95.1*	38.6	-2.8%
COc1cccc(C2=CC(=O)C[C@H](c3ccc(Cl)cc3)C2)c1OC	0.7	0.8	-4.3%	-129.0*	-2.6	-4.1%
Cc1ccc(S(=O)(=O)Nc2ccc(C(=O)N3CCCC3)cc2)cc1	-4.0	-0.5	-0.4%	nt	40.0	-1.3%
O=C(Nc1ccc(C(=O)O)cc1)/C(=C\c1ccc2c(c1)OCO2)NC(=O)c1ccccc1Cl	2.0	-0.3	nt	?	-5.2	-3.9%
CC(C)(C)CC(C)(C)N=C1Nc2ccc(Cl)cc2NC12C[C@H]1CCC(=O)N3CC[C@@H](C2)[C@@H]13 (stereo partly drawn)	nt	-0.6	nt	nt	nt	-11.7%
COc1cc2nc(N(C)C)c(CNCc3cccc4ccccc34)cc2c(OC)c1OC	nt	nt	nt	nt	nt	-3.9%
OC1(c2cccnc2)CCN(Cc2ccc3c(c2)CN(Cc2cccc(F)c2F)CCO3)CC1	nt	nt	nt	nt	nt	-5.3%
Cc1ccc(Nc2ccc(N3CCN(c4ccc([N+](=O)[O-])cc4)CC3)nn2)cc1	-85.5*	-1.0	-5.1%	-108.9*	11.6	-3.0%
O=C(Nc1ccccc1)c1ccc(Br)c(S(=O)(=O)N2CCCCC2)c1	nt	0.6	nt	nt	60.9	0.1%
Cc1ccc2c(CC(=O)Nc3ccc(N4CCN(C)CC4)cc3C)coc2c1	30.5	-0.2	-3.0%	-82.8*	3.8	1.1%
COc1cccc(-c2ccc(NC(=O)C3CCCN(CCCn4nc(C)cc4C)C3)cc2)c1 (stereo not drawn)	0.7	-0.2	-0.7%	-74.0*	30.6	4.7%
NC(=O)C1CCCN(Cc2ccc3c(c2)CN(Cc2cn[nH]c2-c2ccc(F)cc2)CCO3)C1 (stereo not drawn)	nt	nt	nt	nt	nt	-4.6%
SMILES	KCNH2 WT inh	TRPML1 ag	PTAP TSG101 blk	KCNH2 3.1 block	TRPML1 blocker	Glioma ERSR ind
CCOC(=O)C1CCN(C(=O)c2c(-c3ccccc3)noc2C)CC1	3.1	-0.6	-6.0%	-75.4*	-1.9	-2.0%
COc1ccc(NC(=O)NCCN2CCN(c3cccc(Cl)c3)CC2)cc1	0.3	-0.9	0.9%	-42.7	-0.9	-0.4%
COCc1c(C(=O)OCC(=O)NCCN2C(=O)CSC2=O)oc2ccccc12	-120.0*	0.0	-0.8%	8.0	4.9	-1.7%
O=C(Cc1ccccc1)Nc1nc(-c2ccc(F)c(F)c2)cs1	-1.5	0.0	-6.9%	11.7	-4.2	?
Cc1cc(C)c2c(NC(=O)CCl)nn(C)c2n1	3.6	0.5	-2.9%	-0.8	-6.9	39.8µM*
O=[N+]([O-])c1ccccc1N/N=C/c1ccc2c(c1)OCO2	2.4	-0.1	-3.3%	0.1	9.9	5.6%
CN(C)c1ccc(/C=C(\NC(=O)c2ccccc2)C(=O)NCCCn2ccnc2)cc1	11.3	0.4	-6.6%	-7.0	7.3	-1.0%
CC1CCN(Cc2c(C(=O)N/N=C/c3ccc(OC(C)C)cc3)nnn2-c2nonc2N)CC1	0.7	2.9	-1.0%	-111.6*	10.9	-5.1%
CCOc1ccc2nc(N(CCN(CC)CC)C(=O)/C=C/c3cccs3)sc2c1	?	-1.1	-3.1%	-80.5*	8.3	1.2%
CC(O)(COc1ccccc1)c1ccc2c(c1)CN(C/C=C/c1ccco1)CCO2 (stereo not drawn)	nt	nt	nt	nt	nt	9.5%
CCCCN(C(=O)COC(=O)CSc1cc(C)c2ccccc2n1)c1c(N)n(CCC)c(=O)[nH]c1=O	-25.4	0.1	0.6%	-16.1	15.3	-5.3%
CCN(CC)c1ccc(NC(=O)c2sc3ccccc3c2Cl)cc1	nt	0.6	nt	nt	35.8	-0.3%
COc1ccc(C2=NOC(Cn3nc(C(=O)NCc4cccc(C(F)(F)F)c4)cc3-c3ccccc3)C2)cc1 (stereo not drawn)	4.7	3.7	-4.2%	-73.9*	-7.0	3.5%
C/C(=C\c1ccccc1)CN1CCN(c2ccccc2)CC1	-22.5	1.3	nt	-4.1	-2.5	-5.0%
Cc1ccc(F)cc1CNC(=O)c1sc2ncnc(NCC3CCCO3)c2c1C (stereo not drawn)	nt	nt	nt	nt	nt	-1.9%
O=C(Nc1cccc(O)c1)c1ccc(Br)c(S(=O)(=O)N2CCCCC2)c1	-10.1	-0.2	-1.0%	-91.9*	7.4	-1.1%
